Test results: PubChem BioAssay (Tox21)
Results filed as inconclusive are left out. The source made the active and inactive calls. Unless noted, calls come from the whole dose curve; as a rule, active = well fitted curve in the direction sought with a large enough effect in the repeat runs; inconclusive = weak or mixed curves; inactive = flat fitted curve, though single readings scatter.

Key:
[1] = qHTS assay to test for compound auto fluorescence at 535 nm (green) in HEK293 cells (AID 720680)
[2] = qHTS assay to test for compound auto fluorescence at 460 nm (blue) in HEK293 cell free culture (AID 720681)
In short: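 Test compounds were pinned into cell-free culture medium (DMEM with 10% FBS) and fluorescence was read directly at Ex/Em 405/460 nm. Signals were expressed as fluorescence equivalents of triamterene, with DMSO vehicle as control.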

[3] = qHTS assay to test for compound auto fluorescence at 535 nm (green) in HEK293 cell free culture (AID 720682)
In short: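 Using fluorescein as calibrant, autofluorescence was quantified at 485/535 nm in cell-free DMEM containing 10% FBS after pintool addition of compound or vehicle.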

[4] = qHTS assay to test for compound auto fluorescence at 590 nm (red) in HEK293 cell free culture (AID 720683)
In short: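 Tox21 10K library compounds were pinned into cell-free DMEM with 10% FBS and fluorescence was read at excitation 540 nm. Activity is expressed as Rose Bengal sodium equivalency.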

[5] = qHTS assay to test for compound auto fluorescence at 590 nm (red) in HepG2 cell free culture (AID 720684)
In short: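 Measured in medium alone (MEM containing 10% FBS) following pintool addition of compound; emission at 590 nm with 540 nm excitation, referenced to Rose Bengal sodium.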

[6] = qHTS assay to test for compound auto fluorescence at 460 nm (blue) in HepG2 cell free culture (AID 720685)
In short: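 Compound (23 nL) or DMSO pinned into cell-free MEM with 10% FBS; blue fluorescence read at 405/460 nm excitation/emission, expressed as auto-fluorescence equivalency to triamterene.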

[7] = qHTS assay to test for compound auto fluorescence at 535 nm (green) in HepG2 cell free culture (AID 720686)
[8] = qHTS assay to test for compound auto fluorescence at 460 nm (blue) in HepG2 cells (AID 720687)
In short: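 Cells (2,000/well in MEM with 10% FBS) attached overnight at 37 C, then were exposed to compound or DMSO for 1 hr at 37 C, 5% CO2. Fluorescence read at Ex/Em 405/460 nm, expressed as triamterene-equivalent signal.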

[9] = molecular target: Glucocorticoid receptor (Homo sapiens) (UniProt P04150); assay: qHTS assay to identify small molecule agonists of the glucocorticoid receptor (GR) signaling pathway (AID 720691; active = well fitted activation curve with a large enough effect in the signal ratio in the repeat runs, not every such curve was filed as active; the % refers to the signal ratio)
Chain of Glucocorticoid receptor (Homo sapiens) (P04150 whole entry, looked up): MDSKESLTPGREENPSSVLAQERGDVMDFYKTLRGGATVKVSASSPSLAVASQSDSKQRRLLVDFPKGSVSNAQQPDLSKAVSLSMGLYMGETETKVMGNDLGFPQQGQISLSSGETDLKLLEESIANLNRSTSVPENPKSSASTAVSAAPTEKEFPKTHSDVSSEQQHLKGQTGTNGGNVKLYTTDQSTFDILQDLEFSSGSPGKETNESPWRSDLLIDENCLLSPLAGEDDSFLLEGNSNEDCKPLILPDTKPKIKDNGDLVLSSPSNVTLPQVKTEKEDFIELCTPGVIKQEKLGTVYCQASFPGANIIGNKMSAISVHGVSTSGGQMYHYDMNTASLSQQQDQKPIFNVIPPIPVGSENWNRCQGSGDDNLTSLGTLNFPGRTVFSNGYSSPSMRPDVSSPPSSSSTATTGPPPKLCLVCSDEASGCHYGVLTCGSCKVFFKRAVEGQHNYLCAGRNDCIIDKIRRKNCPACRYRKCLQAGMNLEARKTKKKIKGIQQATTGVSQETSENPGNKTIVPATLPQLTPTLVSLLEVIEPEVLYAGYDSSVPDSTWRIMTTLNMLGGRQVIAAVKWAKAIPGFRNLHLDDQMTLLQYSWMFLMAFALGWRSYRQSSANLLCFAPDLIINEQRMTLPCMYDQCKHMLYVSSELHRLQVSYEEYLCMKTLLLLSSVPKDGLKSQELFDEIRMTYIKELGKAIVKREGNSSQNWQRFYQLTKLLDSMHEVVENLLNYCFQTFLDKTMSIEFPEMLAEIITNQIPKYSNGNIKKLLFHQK
In short: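 Fluorescence intensity from LiveBLAzer B/G FRET substrate (2 h, room temperature) reports beta-lactamase expression driven by the glucocorticoid response element in GR-bla HeLa cells after 18 h compound exposure at 37 C.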

[10] = molecular target: Glucocorticoid receptor (Homo sapiens) (UniProt P04150); assay: qHTS assay to identify small molecule antagonists of the glucocorticoid receptor (GR) signaling pathway (AID 720692; active = well fitted inhibition curve with a large enough effect in the signal ratio in the repeat runs, not every such curve was filed as active; the % refers to the signal ratio)
In short: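 HeLa GR-bla cells; cmpd + dex 5 nM final, 18 h 37 C; LiveBLAzer B/G FRET substrate 2 h RT; fluorescence intensity read. Antagonist mode, qHTS.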
% is set by controls: 0 for no effect and ±100 for the full control effect.

CO[C@@H]1[C@@H](OC(N)=O)[C@@H](O)[C@H](Oc2ccc3c(O)c(NC(=O)c4ccc(O)c(CC=C(C)C)c4)c(=O)oc3c2C)OC1(C)C
inactive: fluorescence, % of fluorescein [1] -0.0123% [at 18.6 µM] | fluorescence, % of fluorescent control [2] 0.0286% [at 18.6 µM] | activity change [3] -0.156% [at 18.6 µM] | fluorescence, % of fluorescent control [4] 0.0652% [at 18.6 µM] | fluorescence, % of Rose Bengal [5] 0.235% [at 18.6 µM] | fluorescence, % of fluorescent control [6] 0.0828% [at 18.6 µM] | fluorescence, % of fluorescein control [7] -0.0494% [at 18.6 µM] | fluorescence, % of fluorescent control [8] 0.0292% [at 18.6 µM] | Potency [9] | outcome [10]

O=C(O)Cc1cn(-c2ccccc2)nc1-c1ccc(Cl)cc1
inactive: outcome [1] | outcome [2] | outcome [3] | outcome [4] | outcome [5] | outcome [6] | outcome [7] | outcome [8] | Potency [9] | outcome [10]

Cc1cc(NC(=O)C2=C(O)c3ccccc3S(=O)(=O)N2C)no1
inactive: outcome [1] | outcome [2] | outcome [3] | outcome [4] | outcome [5] | outcome [6] | outcome [7] | outcome [8] | Potency [9] | outcome [10]

Nc1ccc2cc(S(=O)(=O)O)cc(O)c2c1
inactive: outcome [1] | outcome [2] | outcome [3] | outcome [4] | outcome [5] | outcome [7]

Cc1cc2cc3c(C)cc(=O)oc3c(C)c2o1
inactive: fluorescence, % of fluorescein [1] 0.0223% [at 18.6 µM] | fluorescence, % of fluorescent control [2] 1.37% [at 18.6 µM] | activity change [3] -0.0015% [at 18.6 µM] | fluorescence, % of Rose Bengal [5] -0.0947% [at 18.6 µM] | fluorescence, % of fluorescent control [6] 1.64% [at 18.6 µM] | fluorescence, % of fluorescein control [7] -0.0028% [at 18.6 µM] | fluorescence, % of fluorescent control [8] 1.96% [at 18.6 µM]

O=C(O)Cc1ccc(Cl)cc1Cl
inactive: outcome [1] | outcome [2] | outcome [3] | outcome [4] | outcome [5] | outcome [6] | outcome [7] | outcome [8] | outcome [10]

C=CC(OCC)OCC
inactive: outcome [1] | outcome [2] | outcome [3] | outcome [5] | outcome [6] | outcome [7] | outcome [8]

CCCCNc1ccc(C(=O)OCCN(C)C)cc1
inactive: fluorescence, % of fluorescein [1] -0.108% [at 18.6 µM] | fluorescence, % of fluorescent control [2] 0.0181% [at 18.6 µM] | activity change [3] -0.0203% [at 18.6 µM] | fluorescence, % of fluorescent control [4] -0.282% [at 18.6 µM] | fluorescence, % of Rose Bengal [5] 0.315% [at 18.6 µM] | fluorescence, % of fluorescent control [6] 0.0923% [at 18.6 µM] | fluorescence, % of fluorescein control [7] -0.0132% [at 18.6 µM] | fluorescence, % of fluorescent control [8] 0.0537% [at 18.6 µM] | Potency [9] | outcome [10]

CC(C)=CCOC(=O)c1ccccc1
inactive: outcome [1] | outcome [2] | outcome [3] | outcome [4] | outcome [5] | outcome [6] | outcome [7] | outcome [8] | Potency [9] | outcome [10]

CC(C)=O
inactive: outcome [1] | outcome [2] | outcome [3] | outcome [5] | outcome [6] | outcome [7] | outcome [8]

CCCCCCOC(=O)CC
inactive: outcome [1] | outcome [2] | outcome [3] | outcome [4] | outcome [5] | outcome [6] | outcome [7] | outcome [8] | Potency [9] | outcome [10]

CC(C)NCC(O)COc1ccc(COCCOC(C)C)cc1 (stereo unspecified)
inactive: outcome [1] | outcome [2] | outcome [3] | outcome [4] | outcome [5] | outcome [6] | outcome [7] | outcome [8] | Potency [9] | outcome [10]

Cc1ccsc1/C=C/C1=NCCCN1C
inactive: fluorescence, % of fluorescein [1] 0.007% [at 18.6 µM] | fluorescence, % of fluorescent control [2] -0.0198% [at 18.6 µM] | activity change [3] 0.0151% [at 18.6 µM] | fluorescence, % of fluorescent control [4] -0.0392% [at 18.6 µM] | fluorescence, % of Rose Bengal [5] -0.469% [at 18.6 µM] | fluorescence, % of fluorescent control [6] -0.0937% [at 18.6 µM] | fluorescence, % of fluorescein control [7] -0.205% [at 18.6 µM] | fluorescence, % of fluorescent control [8] 0.164% [at 18.6 µM] | Potency [9] | outcome [10]

CN(C)c1ccc(C=O)cc1
inactive: outcome [1] | outcome [2] | outcome [3] | outcome [4] | outcome [5] | outcome [6] | outcome [7] | outcome [8] | Potency [9] | outcome [10]

Cc1ccccc1N=O
inactive: outcome [1] | outcome [2] | outcome [3] | outcome [4] | outcome [5] | outcome [6] | outcome [7] | outcome [8] | Potency [9] | outcome [10]

CC(CC=O)CCCC(C)(C)O (stereo unspecified)
inactive: outcome [1] | outcome [2] | outcome [3] | outcome [4] | outcome [5] | outcome [6] | outcome [7] | outcome [8] | Potency [9] | outcome [10]

O=C1c2cccc3c2[C@H](CCC3)CN1[C@@H]1CN2CCC1CC2
inactive: outcome [1] | outcome [2] | outcome [3] | outcome [4] | outcome [5] | outcome [6] | outcome [7] | outcome [8] | Potency [9] | outcome [10]

CC(=O)Nc1cccc(C)c1
inactive: outcome [1] | outcome [2] | outcome [3] | outcome [4] | outcome [5] | outcome [6] | outcome [7] | outcome [8] | Potency [9] | outcome [10]
